# Reference: PubChem BioAssay (NCI)
# “And” between values parts separate entries of the source, which are not always exact repeats. Identical values can stand only once. The panel holds about 83,000 compounds, 20% with a hit somewhere; the sample as a whole holds those more often.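 In brief: 96-well plates, 48 h treatment, single concentration, percent growth endpoint.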 Values without a mark were called inactive. The source made the active and inactive calls.
# Tested on: NCI/ADR-RES ovarian
# Assay: NCI-60 one-dose screen, 48 h (100 = growth as untreated, 0 = no growth, -100 = all killed)
# Conditions: 4.75 µM
# Experimental: Growth inhibition of the NCI/ADR-RES human […] tumor cell line is measured as a screen for anti-cancer activity. Cells are grown in 96 well plates and exposed to the test compound for 48 hours. Compounds are tested at a single concentration, which is 10^-5 M for most compounds. The reported endpoint is percent growth (GI% or GIPRCNT), where numbers from 0 - 100% represent growth inhibition, and numbers from -100% - 0 represent cell death. For example, a value of 40 represents 60% growth inhibition. A value of 0 means no net growth occurred over the course of the experiment. A value of -40 indicates 40% of cells at the beginning of the experiment died by the end of the experiment. A value of -100 means all cells are dead at the end of the experiment.
# NCI-60 Human Tumor Cell Lines Screen was performed using the standard one-dose NCI protocol, which is described in more detail at https://dtp.cancer.gov/discovery_development/nci-60/default.htm.
# Compounds with GIPRCNT values below 10 were considered active. Activity score was based on GIPRCNT using the following formula: […]
# Score is 0 for GIPRCNT values of 100 or above, 50 for GIPRCNT values of 0, and 100 for GIPRCNT values of -100.
row,SMILES,growth
1,CC(=O)OCC1OC([S-])C(OC(C)=O)C(OC(C)=O)C1OC(C)=O.[Au+].c1ccc(CN2[CH-]N(Cc3ccccc3)C(c3ccccc3)=C2c2ccccc2)cc1,53.3%

# Same assay, conditions: 10 µM
row,SMILES,growth
1,CC(=O)OCC1OC([S-])C(OC(C)=O)C(OC(C)=O)C1OC(C)=O.[Au+].c1ccc(CN2[CH-]N(Cc3ccccc3)C(c3ccccc3)=C2c2ccccc2)cc1,66.5%
2,O=C(O)CCCc1ccc(N(CCCl)CCCl)cc1,96.3% and 89%

# Same assay, conditions: 10 µM unless noted
row,SMILES,growth
1,O=C/C=C/c1ccco1,109%
2,COc1ccn(C)c(=O)c1C#N,102%
3,c1ccc2c(c1)O[As](O[As]1Oc3ccccc3O1)O2,50.1%
4,Cc1cc[c-]cc1.Fc1c[c-]c(-c2ccccn2)c(F)c1.[Pt+2].c1ccc([PH+](c2ccccc2)c2ccccn2)cc1,88.2%
5,C/C(=N/OC(=O)N(C)C)c1ccc(Cl)c(Cl)c1,106%
6,CC1(C)N(Nc2ccccc2)C(=O)C2CCCN21 (stereo not given),85.9%
7,C[C@]12CC[C@H]3[C@@H](CC=C4c5nc(-c6ccc(Br)cc6)sc5CC[C@@]43C)[C@@H]1CC[C@@H]2O,99.5%
8,O=[N+]([O-])c1cc(Br)c(O)c(Br)c1,104%
9,CCCCCCCCCCCCCCCC[N+](C)(C)Cc1ccccc1,82.4% and 83.6%
10,CO/N=C1\CC[C@]2(C)[C@H]3CC[C@]4(C)C(=O)CC[C@H]4[C@@H]3C[C@@H]3SC(N)=N[C@@]32C1,99.6%
11,N#CCN(CC#N)[N+](=O)[O-],110%
12,CC/C(=C(\c1ccc(OCCN2CCOCC2)cc1)c1ccc(OC(=O)Cc2ccccc2)cc1)c1ccc(Cl)cc1,105%
13,CC[C@@H](C)C(=O)O[C@H]1[C@H](O)[C@H]2[C@@H](CN3C[C@@H](C)CC[C@H]3[C@@]2(C)O)[C@@H]2C[C@]34O[C@]5(O)[C@@H](OC(=O)[C@@](C)(O)CC)CC[C@@]3(C)[C@@H]5[C@@H](OC(C)=O)[C@@H](OC(C)=O)[C@H]4[C@@]21O,104%
14,COc1ccc(N)cc1OC,107%
15,CC1=CC(=Nc2ccc(N(CCCl)CCCl)cc2)C=C(C)C1=O,19.8%
16,C[C@]12CCc3sc(Nc4ccc(F)cc4)nc3C1=CC[C@@H]1[C@@H]2CC[C@]2(C)C(=O)CC[C@@H]12,80.3%
17,CC12CCC3C(CCC4CC(O)CCC43C)C1CCC2=O (stereo not given),163%
18,Cc1cc(N)ccc1N,105%

row,SMILES,growth
1,N#CCC(=O)c1ccccc1,104%
2,Nc1nc(=S)nc(N)[nH]1,95.6%
3,O=[N+]([O-])c1cc(Cl)c(Cl)cc1Cl,102% and 104%
4,CC1=C2[C@H]3OC(=O)[C@@H](C)[C@@H]3CC[C@@]2(C)C=CC1=O,13.8%
5,N[C@@H](CCC(=O)CCl)C(=O)O,104% [20 µM]
6,O=c1c2ccccc2nc(-c2ccccc2Cl)n1-c1nnc(C(F)(F)F)s1,11.6%
7,O=c1[nH]c(=O)n(Cl)c(=O)n1Cl,115% and 96.8%
8,C(=NC1CCCCC1)=NC1CCCCC1,111% and 75.5%
9,Oc1ccc(O)c(Cl)c1,102% and 97.3%
10,O=[N+]([O-])c1ccc2scc3c4ccccc4nc-3c2c1,10.7%
11,CC(=O)OC1CC2(O)C(CCC3(C)C(c4ccc(=O)oc4)CCC32O)C2(C)CCC(OC3OC(CO)C(O)C(O)C3O)C=C12 (stereo not given),-61.6% (active)
12,COC(=O)C1=CO[C@@H](C)[C@@H]2CN3CCc4c([nH]c5cc(OC)ccc45)[C@@H]3C[C@H]12,93.8%
13,CN(C)c1ccc(C=C2C(=O)NC(=O)NC2=O)cc1,76.7%
14,O=C1NC(=O)C(=Cc2ccccc2)C(=O)N1,100% and 103%
15,O=C(O)C1C(C(=O)O)C2(Cl)C(Cl)=C(Cl)C1(Cl)C2(Cl)Cl (stereo not given),111% and 106%
16,CCCCS(=O)(=O)Cl,107%
17,C[C@]12CC[C@H]3[C@@H](CC=C4c5nc(N)sc5CC[C@@]43C)[C@@H]1CC[C@@H]2O,102%
18,CC(C)CCC1C(=O)NC(=O)NC1=O,105%

# Same assay, conditions: 75 µM
row,SMILES,growth
1,O=C(O)CCCc1ccc(N(CCCl)CCCl)cc1,31%
